# Results filed as inconclusive are left out. Active and inactive are the calls of the source. Calls follow the shape of the dose curve; as a rule, active = well fitted inhibition curve with a large enough effect; inconclusive = small, poorly fitted or top-dose-only effect; inactive = no such curve, though single readings can be large or run the other way.
# Assay: qHTS Assay for Lipid Storage Modulators: 3T3L1 Assay against Probe and Analogs
# Source text: Storing lipids as a reservoir for energy or the anabolism of elementary metabolites is a common feature of probably all cells and is conserved from bacteria to humans. The universal cellular lipid storage organelle is the so-called lipid storage droplet (LD). Although ubiquitous, LDs share a simple structure composed of a hydrophobic core that harbors the storage lipids, which is shielded by a droplet-specific phospholipid monolayer to which proteins are attached. The current model of LD biogenesis involves an incorporation of the lipid core into the membrane leaflets of the endoplasmic reticulum (ER) followed by a subsequent budding-like maturation of a LD, which ultimately pinches off. Once released, LD volume can increase by localized lipogenesis or fusion of existing droplets. Storage lipids are re-mobilized enzymatically by lipase activity. Lipase regulation in the adipocyte is heavily studied and involves multiple components including catecholamine signaling, the LD-associated proteins Perilipin and comparative gene identification-58 (CGI-58) and at least two lipases named hormone sensitive lipase (HSL) and adipocyte triglyceride lipase (ATGL). LD regulation outside of the adipocyte is poorly understood and only few components are known. However, there is an urgent need to learn more about ectopic fat depots as mislocalized storage of lipids, for example in the liver or muscle, is an eminent health problem associated with insulin resistance or the metabolic syndrome. We developed a laser-scanning cytometer assay to enable 1,536-well screening and combined the results of the small molecules screen with an RNAi database based on lipid storage. In this assay we tested analogs of the probe against a mammalian cell line (3T3L1), to see if these small molecules could disrupt lipid storage. NIH Molecular Libraries Probe Production Centers Network [MLPCN] NIH Chemical Genomics Center [NCGC] MLPCN Grant: MH085686 Assay Submitter (PI): Mathias Beller, Max-Planck-Institut fur Biophysikalische Chemie
# 3T3L1 cells were obtained from ATCC (CL-173). 4 uL of cells at 1.25 X 105 cell/mL were dispensed into 1536 well Poly-D-Lysine coated black with clear bottom imaging plates (Corning, #7356) to obtain 500 cells/well, and cultured at 37 °C, 95% humidity, and 5% CO2 overnight. The culture medium used was OPTI-MEM containing 5% fetal bovine serum (FBS). Triacsin C (Sigma-Aldrich T-4540), an inhibitor of long-chain fatty acyl CoA synthetase that blocks synthesis of triglycerides, was used as a positive control for lipid under-storage. A total of 23 nL of compounds dissolved in DMSO at different concentrations were transferred to the assay plates using a Kalypsys 1536-pin tool, the final DMSO concentration was 0.46%. One microliter of oleic acid at 400 uM (Calbiochem, #4954) was added to induce lipid droplet formation in the cells, and the plates were lidded. After 18-24 hours of incubation at 37 °C, 95% humidity, and 5% CO2, cells were fixed (8 % paraformaldehyde in PBS, 30 min, room temperature), washed three times with PBS, then stained for lipid droplet and nucleus using 4uL of PBS solution containing BODIPY lipid dye 493/503 (1:2000 dilution, Life Technologies, #3922) and Hoechst 33342 (1:1000, Life Technologies, #H3570) with Washer dispenser EL406(Biotek). Images were acquired using InCell 2000 (GE). Number of cells, number of lipids and sizes of lipids were analysis using GE Investigator software.
row,SMILES,Potency
1,CCOc1ccc(CCNC(=O)c2cc3ncccc3n2Cc2cccc(C)n2)cc1OCC,inactive
2,CCOc1ccc(CCNC(=O)c2cc3sccc3n2Cc2ccc(F)cc2F)cc1OCC,23.5 nM (active)
3,CCOc1ccc(CCNC(=O)c2cc3ccncc3n2Cc2cccc(C)n2)cc1OCC,inactive
4,CCOc1ccc(CCNC(=O)c2cc3cnccc3n2Cc2cccc(C)n2)cc1OCC,inactive
5,CCOc1ccc(CCNC(=O)c2cc3ccccc3n2Cc2ccccn2)cc1OCC,46.9 nM (active)
6,CCOc1ccc(CCNC(=O)c2ccccc2)cc1OCC,2350 nM (active)
7,CCOc1ccc(CCNC(=O)c2ccc(Oc3ccccc3)cc2)cc1OCC,246 nM (active)

# From PubChem BioAssay AID652180 (National Center for Advancing Translational Sciences (NCATS), 2013)
